# Measurements taken from the supplement of paper PMC6555819.
# Test system: LXRa:RXRa (NR concentration 270 nM, RXRa partner concentration 90 nM)
# Experiment: PBM binding z-score (relative to random genomic background probes); higher = stronger binding; sequences stand for … in GC…GCGATTGACAGCGTAGAATGAAGG
# Method in brief: (§1)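 Binding z-scores take random background probes as their reference. They come from custom Agilent 4×180K protein-binding microarrays incubated 1 h with ligand-free nuclear receptor dimers, with antibodies against each partner (one per run) detecting binding. Scanned fluorescence was regression-normalized.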
row,Sequence,PBM binding z-score
1,CCTAGTTGGTCAGCAGGTCACACACCGGATATGA,1.8
2,AGTCAAAGTTCAGGAGGAGGTAACGTAAAGCACG,3.87
3,CCAGACAGGTGAGAAGTTAACTCAGCCTCGATTA,-0.285
4,TCGAGTAGGTTAGTCGGGGCATTAAGCCAACATA,-0.0214
5,CCTTCTGGGCCACGAAAGGTCATTGATTCAGTGA,5.51
6,TGTCAAAGTTCAAAGGTAACGTTAGTATCCACAC,6.46
7,GCGAGTTGGTCAGTAAAAGGTCACACACCGGTCG,4.42
8,ATATGTAGGTTAAGGGACATTCAGGTTGGTTCGC,1.06
9,CCTATTAGTTGGCCATAAGGGCAACCGAAGCTCG,0.0422
10,GCTGCTAGGTCAAATGATGGTCAGCTAAAGCTCG,3.62
11,GCAGACAGGTGAAACGCAGGTCACTCAGGGTGGC,2.05
12,TCTATTAGTTGATTAGGACAACCGAAACAGCGGA,0.808
13,ACTATTAGTTGACTCAGGGCAACCGATACGACGC,0.225
14,ATCTCTACGTAAAGATAGTTCAGTGAATGCAAAT,-0.0846
15,CGTTACGGGTCACGAGGTTATAGCACGACGAGCG,4.97
16,TTTCAAAGTTCAAAGGTAACGTAAGTATCCACAC,6.88
17,TCTGGCAGGCCAGAGGGTCACTCAAGAGGTACGG,1.09
18,TCATATAGGTAAAGGTGTAAGTCGAACGATATGA,0.266
19,TTATATAGGTAAAGGTGAAAGTCGAACGATATGA,1.34
20,GATACAGGGTCACGGCCAGAGTACGCGTATTGAT,5.1

row,Sequence,PBM binding z-score
1,GCTAGCAGGCAATTTGGGTCACTCAATGACGGGC,0.398
2,CCTAGCCGGCCAGGGTCACTCAAGCATTTCGCTT,1.64
3,ACGGACAGGTGAGTGAAGGTAACTCAGCTGGACG,0.141
4,ATCTCTAGGTAACCAAGTTCAGTGGATGCCGAAC,0.544
5,CCTAGCAGGCCAATCTGGGGCACTCAAGGCTTGA,-0.285
6,CGTCCAAGGACAAAGGTCAGTGAAGAGATGACGG,3.25
7,GATACAGGGTCAAGGCTAGAGTACGCGTATTGAT,4.13
8,AATACAGGGTCTTCGTAGGCCAGAGTACGCACAG,0.0766
9,CCTACTGGGCCAAGGTCATGGATCAGTCAAAGCA,3.08
10,GGAACGCGGGCAAAGTTGATAGCATCTGTCGACG,-0.465
11,ACTATTAGTTGAGACGATGGCAACCGATAGGTTG,-0.267
12,CAGCCTATGTCAGGGCCAGTATAGGAGGAACGTT,-0.569
13,CCGACTGGGGCTAGGTTACCATAACGCACAGCCA,-0.225
14,CGAACTAGGTCATTGACAGGACTGTGAATAGTAA,2.5
15,CGAACGAGGGCCTGAGTTGATAGCAAATGCCGAT,-0.754
16,GCTAGTAGGCCATTTGGGTCACTCAATGACGGGC,-0.00892
17,GCTGCTAGGTGAGGTTGGTCAGCTAACGGGTACG,-0.442
18,ATACCAGGGTGATCGTGAGGTCGTTGATACTAAC,1.44
19,GCTAGCAGGCCATTTGGGTGACTCAATGACGGGC,-0.729
20,GCTGCTAGGTCAGGTTGGTCAGCAAACGGGTACG,0.793

# Test system: LXRa homodimer (NR concentration 270 nM)
# Experiment: as above
# Method in brief: as §1
row,Sequence,PBM binding z-score
1,CCTAGTTGGTCAGCAGGTCACACACCGGATATGA,1.16
2,AGTCAAAGTTCAGGAGGAGGTAACGTAAAGCACG,1.6
3,CCAGACAGGTGAGAAGTTAACTCAGCCTCGATTA,-0.173
4,TCGAGTAGGTTAGTCGGGGCATTAAGCCAACATA,-0.347
5,CCTTCTGGGCCACGAAAGGTCATTGATTCAGTGA,4.66
6,TGTCAAAGTTCAAAGGTAACGTTAGTATCCACAC,4.63
7,GCGAGTTGGTCAGTAAAAGGTCACACACCGGTCG,4.78
8,ATATGTAGGTTAAGGGACATTCAGGTTGGTTCGC,0.514
9,CCTATTAGTTGGCCATAAGGGCAACCGAAGCTCG,-0.122
10,GCTGCTAGGTCAAATGATGGTCAGCTAAAGCTCG,0.405
11,GCAGACAGGTGAAACGCAGGTCACTCAGGGTGGC,0.579
12,TCTATTAGTTGATTAGGACAACCGAAACAGCGGA,0.615
13,ACTATTAGTTGACTCAGGGCAACCGATACGACGC,0.326
14,ATCTCTACGTAAAGATAGTTCAGTGAATGCAAAT,0.644
15,CGTTACGGGTCACGAGGTTATAGCACGACGAGCG,0.389
16,TTTCAAAGTTCAAAGGTAACGTAAGTATCCACAC,6.41
17,TCTGGCAGGCCAGAGGGTCACTCAAGAGGTACGG,-0.32
18,TCATATAGGTAAAGGTGTAAGTCGAACGATATGA,-0.224
19,TTATATAGGTAAAGGTGAAAGTCGAACGATATGA,0.121
20,GATACAGGGTCACGGCCAGAGTACGCGTATTGAT,-0.0336

row,Sequence,PBM binding z-score
1,GCTAGCAGGCAATTTGGGTCACTCAATGACGGGC,-0.578
2,CCTAGCCGGCCAGGGTCACTCAAGCATTTCGCTT,-0.316
3,ACGGACAGGTGAGTGAAGGTAACTCAGCTGGACG,-0.591
4,ATCTCTAGGTAACCAAGTTCAGTGGATGCCGAAC,0.622
5,CCTAGCAGGCCAATCTGGGGCACTCAAGGCTTGA,-0.624
6,CGTCCAAGGACAAAGGTCAGTGAAGAGATGACGG,1
7,GATACAGGGTCAAGGCTAGAGTACGCGTATTGAT,0.107
8,AATACAGGGTCTTCGTAGGCCAGAGTACGCACAG,-0.419
9,CCTACTGGGCCAAGGTCATGGATCAGTCAAAGCA,0.47
10,GGAACGCGGGCAAAGTTGATAGCATCTGTCGACG,-0.736
11,ACTATTAGTTGAGACGATGGCAACCGATAGGTTG,0.0381
12,CAGCCTATGTCAGGGCCAGTATAGGAGGAACGTT,-0.136
13,CCGACTGGGGCTAGGTTACCATAACGCACAGCCA,-0.483
14,CGAACTAGGTCATTGACAGGACTGTGAATAGTAA,0.131
15,CGAACGAGGGCCTGAGTTGATAGCAAATGCCGAT,-0.624
16,GCTAGTAGGCCATTTGGGTCACTCAATGACGGGC,-0.666
17,GCTGCTAGGTGAGGTTGGTCAGCTAACGGGTACG,-0.661
18,ATACCAGGGTGATCGTGAGGTCGTTGATACTAAC,0.904
19,GCTAGCAGGCCATTTGGGTGACTCAATGACGGGC,-0.901
20,GCTGCTAGGTCAGGTTGGTCAGCAAACGGGTACG,-0.389
